# Data as given in PubChem BioAssay (NCI).
# The panel holds about 79,000 compounds, 15% with a hit somewhere; the sample as a whole holds those more often. A number with no mark means an inactive call. The source made the active and inactive calls. Rule as the data show it: active = growth inhibition above about 70%; inactive = the rest.
# How the values were obtained:
# [1] = NCI Yeast Anticancer Drug Screen. Data for the rad52 strain (AID 147);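 also: 0% = growth of vehicle-treated control cultures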; details: S. cerevisiae rad52 mutant growth inhibition, active compounds read high
# Procedure, shortened: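 Read-out: growth inhibition versus vehicle-treated controls. Cells were a DNA repair-deficient yeast strain treated with compounds.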
# [2] = NCI Yeast Anticancer Drug Screen. Data for the wt1 strain (AID 149);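 also: 0% = growth of vehicle-treated wt1 cultures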; details: S. cerevisiae wt1 strain (SPY 50644) growth inhibition, active compounds read high
# Procedure, shortened: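 Each compound is tested on wt1 yeast and the loss of growth versus vehicle gives the inhibition value.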
# [3] = NCI Yeast Anticancer Drug Screen. Data for the mgt1 strain (AID 153); details: S. cerevisiae mgt1 mutant growth inhibition, active compounds read high
# Procedure, shortened: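 mgt1 yeast grown with test compound; read-out is growth inhibition versus vehicle-treated cultures.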
# [4] = NCI Yeast Anticancer Drug Screen. Data for the rad50 strain (AID 155);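 also: 0% = growth of vehicle-only cultures of the same strain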; details: S. cerevisiae rad50 strain growth inhibition, active compounds read high
# Procedure, shortened: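 Vehicle-treated cultures provide the reference for the growth inhibition reported for compound-exposed, repair-deficient yeast.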
# [5] = NCI Yeast Anticancer Drug Screen. Data for the mec2-1 strain (AID 157); details: S. cerevisiae mec2-1 strain, active compounds read high
# Procedure, shortened: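 Yeast mec2-1 mutant treated with compound. Readout: growth inhibition vs vehicle controls.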
# [6] = NCI Yeast Anticancer Drug Screen. Data for the rad14 strain (AID 159);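 also: 0% = growth of vehicle-treated control cultures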; details: S. cerevisiae rad14 strain growth inhibition, active compounds read high
# Procedure, shortened: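 Inhibition of growth is reported for a repair-deficient yeast mutant following compound treatment, calculated relative to cultures that received vehicle.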
# [7] = NCI Yeast Anticancer Drug Screen. Data for the sgs1 mgt1 strain (AID 161);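 also: 0% = growth of cultures given vehicle only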; details: S. cerevisiae sgs1 mgt1 strain, active compounds read high
# Procedure, shortened: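 Inhibition of yeast growth, normalised to vehicle-treated controls, is reported for a strain bearing genetic alterations in DNA damage repair.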
# [8] = NCI Yeast Anticancer Drug Screen. Data for the CLN2oe strain (AID 163);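 also: 0% = growth of vehicle-only control cultures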; details: S. cerevisiae CLN2oe strain, active compounds read high
# Procedure, shortened: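 Read-out: yeast growth inhibition, expressed relative to vehicle-only controls. The strain bears an engineered cell-cycle alteration.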
# [9] = NCI Yeast Anticancer Drug Screen. Data for the cln2 rad14 strain (AID 165);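 also: 0% = growth equal to vehicle treated cultures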; details: S. cerevisiae cln2 rad14 strain, active compounds read high
# Procedure, shortened: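 cln2 rad14 yeast strain; compound exposure; growth inhibition read vs vehicle controls.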
# [10] = NCI Yeast Anticancer Drug Screen. Data for the bub3 strain (AID 167); details: S. cerevisiae bub3 mutant strain, active compounds read high
# Procedure, shortened: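 Mutant yeast screening strain plus compound; vehicle-treated cultures serve as the 0% inhibition reference.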
# [11] = NCI Yeast Anticancer Drug Screen. Data for the wt2 strain (AID 169); details: S. cerevisiae wt2 strain growth inhibition, active compounds read high
# Procedure, shortened: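 Read-out: growth inhibition versus vehicle-treated control cultures after compound exposure of the yeast strain.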
# [12] = NCI Yeast Anticancer Drug Screen. Data for the mlh1 strain (AID 171);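 also: 0% = growth of vehicle-treated control cultures of the same strain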; details: S. cerevisiae mlh1 strain growth inhibition, active compounds read high
# Procedure, shortened: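 Read-out: growth inhibition versus vehicle controls. Strain: engineered yeast with a defined DNA repair or cell cycle defect, compound-treated.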
# [13] = NCI Yeast Anticancer Drug Screen. Data for the sgs1 strain (AID 173);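 also: 0% = growth of vehicle-only control cultures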; details: S. cerevisiae sgs1 mutant, active compounds read high
# Procedure, shortened: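 Read-out: yeast growth inhibition relative to vehicle controls, following compound exposure of a strain with a defined DNA repair/cell cycle alteration.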
# [14] = NCI Yeast Anticancer Drug Screen. Data for the mlh1 rad18 strain (AID 175); details: S. cerevisiae mlh1 rad18 strain growth inhibition, active compounds read high
# Procedure, shortened: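 Yeast w/ defined DNA-repair lesions; compound exposure; growth vs vehicle controls → % inhibition.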
# [15] = NCI Yeast Anticancer Drug Screen. Data for the rad18 strain (AID 177); details: S. cerevisiae rad18 mutant growth inhibition, active compounds read high
# Procedure, shortened: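 Readout: growth inhibition vs vehicle controls. Cells: genetically altered yeast strain, DNA repair defect.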
# [16] = at 5.0 µM (retest, dose inferred, filed as 0.5)
# [17] = at 50.0 µM (retest, dose inferred, filed as 5.0)
compound,measurement,setting,value
Brc1ccc(B2Nc3ccccc3N2)cc1,growth inhibition,[1]; at 1.2 µM,3%
same,growth inhibition,[1]; at 3.7 µM,14%
same,growth inhibition,[1]; at 11.0 µM,29%
same,growth inhibition,[1]; at 33.0 µM,42%
same,growth inhibition,[1]; at 100.0 µM,46%
same,growth inhibition,[2]; at 1.2 µM,-2%
same,growth inhibition,[2]; at 3.7 µM,-1%
same,growth inhibition,[2]; at 11.0 µM,16%
same,growth inhibition,[2]; at 33.0 µM,31%
same,growth inhibition,[2]; at 100.0 µM,40%
same,growth inhibition,[3]; at 1.2 µM,-5%
same,growth inhibition,[3]; at 3.7 µM,-2%
same,growth inhibition,[3]; at 11.0 µM,10%
same,growth inhibition,[3]; at 33.0 µM,25%
same,growth inhibition,[3]; at 100.0 µM,5%
same,growth inhibition,[4]; at 1.2 µM,6%
same,growth inhibition,[4]; at 3.7 µM,14%
same,growth inhibition,[4]; [16],21%
same,growth inhibition,[4]; at 11.0 µM,29%
same,growth inhibition,[4]; at 33.0 µM,44%
same,growth inhibition,[4]; [17],53%
same,growth inhibition,[4]; at 50.0 µM,73.8% (active)
same,growth inhibition,[4]; at 100.0 µM,54%
same,growth inhibition,[5]; at 1.2 µM,1%
same,growth inhibition,[5]; at 3.7 µM,6%
same,growth inhibition,[5]; [16],17%
same,growth inhibition,[5]; at 11.0 µM,18%
same,growth inhibition,[5]; at 33.0 µM,31%
same,growth inhibition,[5]; [17],59%
same,growth inhibition,[5]; at 50.0 µM,56.8%
same,growth inhibition,[5]; at 100.0 µM,46%
same,growth inhibition,[6]; at 1.2 µM,13%
same,growth inhibition,[6]; at 3.7 µM,24%
same,growth inhibition,[6]; at 11.0 µM,37%
same,growth inhibition,[6]; at 33.0 µM,53%
same,growth inhibition,[6]; at 100.0 µM,63%
same,growth inhibition,[7]; [16],31%
same,growth inhibition,[7]; [17],77% (active)
same,growth inhibition,[7]; at 50.0 µM,82.1% (active)
same,growth inhibition,[8]; at 1.2 µM,-3%
same,growth inhibition,[8]; at 3.7 µM,5%
same,growth inhibition,[8]; at 11.0 µM,29%
same,growth inhibition,[8]; at 33.0 µM,39%
same,growth inhibition,[8]; at 100.0 µM,43%
same,growth inhibition,[9]; [16],12%
same,growth inhibition,[9]; [17],40%
same,growth inhibition,[9]; at 50.0 µM,71.7% (active)
same,growth inhibition,[10]; at 1.2 µM,9%
same,growth inhibition,[10]; at 3.7 µM,19%
same,growth inhibition,[10]; [16],30%
same,growth inhibition,[10]; at 11.0 µM,15%
same,growth inhibition,[10]; at 33.0 µM,43%
same,growth inhibition,[10]; [17],73% (active)
same,growth inhibition,[10]; at 50.0 µM,84.8% (active)
same,growth inhibition,[10]; at 100.0 µM,52%
same,growth inhibition,[11]; at 1.2 µM,-4%
same,growth inhibition,[11]; at 3.7 µM,-4%
same,growth inhibition,[11]; at 11.0 µM,6%
same,growth inhibition,[11]; at 33.0 µM,17%
same,growth inhibition,[11]; at 100.0 µM,27%
same,growth inhibition,[12]; at 1.2 µM,0%
same,growth inhibition,[12]; at 3.7 µM,6%
same,growth inhibition,[12]; at 11.0 µM,17%
same,growth inhibition,[12]; at 33.0 µM,28%
same,growth inhibition,[12]; at 100.0 µM,44%
same,growth inhibition,[13]; at 1.2 µM,0%
same,growth inhibition,[13]; at 3.7 µM,6%
same,growth inhibition,[13]; at 11.0 µM,23%
same,growth inhibition,[13]; at 33.0 µM,35%
same,growth inhibition,[13]; at 100.0 µM,45%
same,growth inhibition,[14]; [16],47%
same,growth inhibition,[14]; [17],87% (active)
same,growth inhibition,[14]; at 50.0 µM,82.5% (active)
same,growth inhibition,[15]; at 1.2 µM,-2%
same,growth inhibition,[15]; at 3.7 µM,1%
same,growth inhibition,[15]; at 11.0 µM,13%
same,growth inhibition,[15]; at 33.0 µM,23%
same,growth inhibition,[15]; at 100.0 µM,36%
